Bioassay records (PubChem)
DT40 TDP1 no CPT – qHTS for Inhibitors of human tyrosyl-DNA phosphodiesterase 1 (TDP1): qHTS in cells in absence of CPT. 420,000 compounds, 15% hits. Potency, µM (highest dose often 46.2 µM), without a hit: at the top dose activity change, negative = growth inhibition, most hits filed as inhibitors. DT40 Tdp1-/- hTDP1 cells, no CPT, ATP luminescence, 48 h; further: on the % scale 0 is the no-effect control and ±100 the full control effect; nearly all actives have a fitted effect of over 55% in size
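No-CPT arm: Tdp1-/-;hTDP1 DT40 cells (400/well) plus compounds, incubated ≥48 hr at 37 °C. Readout CellTiter-Glo luminescence.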
TGFb inhibitor – qHTS for Inhibitors of TGF-b; Potency, µM (top dose mostly 46.1 µM), for the others: at the highest dose activity, negative = inhibition, most hits filed as inhibitors; 410,000 compounds, 1.2% hits; HepG2 CAGA-GFP TGF-b/SMAD3 reporter, GFP fluorescence, 18 h; TGF-beta stimulated, 500 pg/mL final; further: on the % scale 0 is the no-effect control and ±100 the full control effect; nearly all actives have a fitted effect of over 65% in size
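HEPG2 CAGA-GFP cells (1000/well, DMEM with 1% FBS) were pre-incubated 2 h at 37 degrees C, given compound by pin tool, then stimulated with TGF-beta at 500 pg/mL final for 18 h before per-cell GFP fluorescence imaging.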
HepG2 tox – qHTS for Inhibitors of TGF-b: Cytotox Counterscreen; HepG2 CAGA-GFP viability, ATP luminescence, 18 h; Potency, µM (series often up to 46.1 µM), for inactives: top-dose activity change, negative = cytotoxicity, actives largely listed as cytotoxic; 410,000 compounds, 0.76% hits; AID 588856, 2011
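HepG2 CAGA-GFP cells (1000/well, DMEM with 1% FBS) received compound, then TGF-beta at 500 pg/mL final, and were incubated 18 hours at 37 degrees C. Viability was read by CellTiter-Glo luminescence. Media-only wells were set as complete cell-killing and DMSO as no toxicity.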
HT1080-NT tox – qHTS for induction of synthetic lethality in tumor cells producing 2HG: qHTS for the HT-1080-NT fibrosarcoma cell line; HT-1080-NT fibrosarcoma viability, CellTiter-Glo ATP luminescence, 48 h; Potency, µM (doses to about 46.1 µM), inactives show top-dose activity, negative = less viability, most hits filed as cytotoxic; 360,000 compounds, 1.6% hits; AID 686970, 2013;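 further: NT is the 2HG producing partner of a matched IDH1 knockdown line; 0% = DMSO-treated cells and -100% = media-only wells without cells; nearly all actives have a fitted effect of over 55% in size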
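750 cells/well, RPMI + 5% FBS; 2 h settle, compound pin-transfer, 48 h at 37 degrees C. CellTiter-Glo 10 min RT, luminescence. Normalized to DMSO and media-only wells.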
HT1080 IDH1KD tx – qHTS for induction of synthetic lethality in tumor cells producing 2HG: qHTS for the HT-1080-IDH1KD cell line; HT-1080 IDH1 knockdown viability, ATP luminescence, 48 h; Potency, µM (titrated, usually from 46.1 µM), for the others: top-dose activity, negative = toxicity, usual class: cytotoxic; 360,000 compounds, 2% hits;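 further: 0% = DMSO wells and -100% = cell-free medium wells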
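IDH1KD HT-1080 cells, 750/well, RPMI + 5% FBS; compound pinned after 2 h settling; 48 h, 37 °C; CellTiter-Glo luminescence; % activity normalised to DMSO and no-cell wells; curves fitted, classed by r2 and efficacy.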
DT40 TDP1 CPT – qHTS for Inhibitors of human tyrosyl-DNA phosphodiesterase 1 (TDP1): qHTS in cells in presence of CPT; chicken DT40 Tdp1-/-;hTDP1 cells + 20 nM CPT, ATP luminescence, 48 h; Potency, µM (titrated, usually from 46.2 µM), for inactives: top-dose activity change, negative = growth inhibition, hits mostly inhibitors; 420,000 compounds, 12% hits; further: on the % scale 0 is the no-effect control and ±100 the full control effect; nearly all actives have a fitted effect of over 55% in size
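Chicken DT40 Tdp1-/- cells stably complemented with human TDP1 were seeded at 400 cells/well in medium containing 20 nM camptothecin, exposed to pin-transferred compounds, and grown at 37 °C for at least 48 hr. Viability was read as ATP luminescence.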
* marks the source's active call; other numbers are inactive results; ? = inconclusive; . = no result shown; [ ] = dose if it differs, or a comment. Compounds with a hit are over-represented: about 17% of the library has one in this group of screens. The call rests on the fitted dose curve; in most records, active means well fitted curve in the direction sought with a large enough effect; inconclusive means small, poorly fitted or top-dose-only effect, or another doubt; inactive means no such curve, though single readings can be large; an effect the other way counts as inactive or inconclusive. Potency means the concentration at half of the fitted maximal effect.

SMILES	DT40 TDP1 no CPT	TGFb inhibitor	HepG2 tox	HT1080-NT tox	HT1080 IDH1KD tx	DT40 TDP1 CPT
O=C(CCC(=O)NNC(=O)c1ccc(Cl)cc1Cl)NCc1ccccc1	-5%	-23%	-18%	-2%	21%	-1%
Cc1ccc2c(c1)N(C(=O)N1CCC(C(=O)NCc3ccccc3F)CC1)CC(C)O2 (stereo unspecified)	18µM*	13µM*	-48%	.	.	?
Cn1c(=O)c2c(nc(NCC3CCCO3)n2Cc2ccccc2)n(C)c1=O (stereo unspecified)	?	-4%	3%	-6%	-2%	?
COC(=O)Nc1ccc(S(=O)(=O)N(C)C)cc1	-13%	-4%	2%	3%[9.24 µM]	-6%	?
O=C(NCc1cccc(F)c1)c1ccccc1NC(=O)c1nsc2ccccc12	23µM*	-23%	-38%	.	.	?
CN(C(=O)CSC1=Nc2ccccc2C2=NC(c3ccccc3)C(=O)N12)C1CCCCC1 (stereo unspecified)	?	28%	-13%	-8%	-13%	21µM*
CCOC(=O)c1sc2nc(CC(=O)OC)nc(N3CCN(c4ccc(OC)cc4)CC3)c2c1C	23µM*	-15%	-7%	-6%	?	23µM*
COc1ccccc1N1CCN(C(C)C(=O)N2CC(C)OC(C)C2)CC1 (stereo unspecified)	3%	0%	-1%	18%	-2%	2%
CC(NC(=O)C1CCCN1C(=O)OC(C)(C)C)C(=O)OCc1ccccc1 (stereo unspecified)	?	?	-6%	3%	14%	23µM*
CC(C)c1ccc(-c2nnc3n(CCc4ccccc4)c(=O)c4ccccc4n23)cc1	18µM*	0%	-1%	.	.	?
CCOc1ccc2nc(N3C(=O)/C(=C/c4ccc(Cl)cc4)NC3=S)sc2c1	10µM*	-15%	-13%	11%	-2%	?
CCSc1nnc2c(n1)OC(c1ccc(OC)c(OC)c1)N(C(C)=O)c1ccccc1-2 (stereo unspecified)	8%	0%	-16%	.	.	-4%
O=C(NCC(c1ccc(Cl)cc1)N1CCCCC1)c1ccccc1 (stereo unspecified)	15µM*	-15%	-16%	.	.	13µM*
O=[N+]([O-])c1cccc2c(Br)[nH]nc12	?	.	.	.	.	32µM*
CCc1nc(SCC(=O)NCCc2ccccc2)c2oc3ccccc3c2n1	?	16%	-2%	7%	7%	21µM*
CC(C)Oc1ccc(CNC(=O)C2CCCN(S(=O)(=O)N3CCOCC3)C2)cc1 (stereo unspecified)	-20%	22%	-3%	-2%	0%	-12%
Cc1cccc(NC(=O)C2CCN(c3nc(C)cc(C)n3)CC2)c1	?	-12%	-17%	-5%	-1%	?
Cc1cc(C(N)=O)c2ccccc2n1	0%	-16%	-1%	1%	-9%	1%
COc1cccc(-c2cn3c(n2)sc2cc(C(=O)NCCC4=CCCCC4)ccc23)c1	6.5µM*	-21%	-22%	.	.	13µM*
COc1ccc(-n2c(CNc3ccc(C)cc3)nnc2SCC(=O)Nc2nc(-c3ccccc3)cs2)cc1	10µM*	-2%	-22%	-2%	-1%	5.6µM*
COC(=O)c1ccc2nc(-c3cccc(Br)c3)c(Cc3cccc(F)c3)n2c1	?	.	.	18%	16%	?
CCn1c(-c2ccccc2F)nc2cc(NC(C)=O)cc(C(=O)N(C)Cc3ccc4nccnc4c3)c21	-20%	.	.	.	.	?
O=C(c1ccccc1)C(O)c1ccccc1 (stereo unspecified)	7%	5%	-4%	.	.	15%
CCOc1ccc(C(=O)CCC(=O)Nc2ccc(C)c(S(=O)(=O)N3CCCCC3)c2)cc1	16µM*	-9%	3%	-1%	-17%	-15%
NNC(=O)COc1ccc(-c2n[nH]c(C(F)(F)F)c2-c2ccc(Br)cc2)c(O)c1	-17%	?	-27%	3%	17%	-4%
SMILES	DT40 TDP1 no CPT	TGFb inhibitor	HepG2 tox	HT1080-NT tox	HT1080 IDH1KD tx	DT40 TDP1 CPT
CC(C)(C)OC(=O)N1CCC(c2c(C(=O)N3CCN(c4ccc(Cl)cc4)CC3)cnn2-c2ccc(F)cc2F)CC1	16µM*	?	-9%	.	.	?
CCc1ccc(NC(=O)N(Cc2ccco2)C(C)c2cccs2)cc1 (stereo unspecified)	?	14%	-2%	1%	-4%	?
CCOc1ccc(NC(=O)C2Cc3ccccc3N2C(=O)c2ccccc2)cc1 (stereo unspecified)	21µM*	-14%	-23%	.	.	23µM*
CCCc1nc2ccc(C(=O)OC)cn2c1Cc1ccc(C)cc1	23µM*	-8%	-39%	?	-21%	18µM*
Cc1ccccc1NC(=O)N1CCCC(c2nc(-c3ccc(C(C)C)cc3)no2)C1 (stereo unspecified)	35µM*	-29%	-16%	-29%	-21%	16µM*
COc1ccccc1-c1cnc(C(O)c2ccc(CN3CCCCC3)cc2)[nH]1 (stereo unspecified)	-12%	18%	-6%	9%	20%	-15%
CC(=O)Nc1nc2ccccc2n1Cc1ccc(Cl)cc1	?	?	-27%	?	16µM*	23µM*
Cc1ccc(NC(=O)c2ccc(-n3cncn3)c([N+](=O)[O-])c2)cc1	0%	0%	2%	16%	-1%	-28%
Cc1nc(-c2ccccc2)cc(=O)[nH]1	-10%	?	-1%	12%	14%	-16%
COc1ccc(NCC(=O)Nc2cccc(S(=O)(=O)N3CCCC3)c2)cc1Cl	13µM*	?	-23%	-14%	-18%	?
